Laboratory results published in PubChem BioAssay.
Calls of active or inactive are those of the source. Unless noted, the rule behind the calls is not given here.

Tests used:
[1] = HepG2 liver cancer cell viability effects, profiling panel, resazurin fluorescence, 24 h, PK04 Diversity Set (AID 1172); conditions: higher = more signal
[2] = basal S. cerevisiae growth modulation, no modifier, primary screen, OD600, strain BY4716, 24 h, basal condition (AID 1173); conditions: OD600, 24 h, higher = more signal, called active from +8 up or from −8 down
[3] = MM1S myeloma cell viability, profiling panel, resazurin fluorescence, basal, 24 h, PK04 Diversity Set (AID 1174); conditions: higher = more signal, called active from +8 up or from −8 down;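 note: MM1S multiple myeloma cell line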
[4] = biological target: Dihydroorotate dehydrogenase (quinone), mitochondrial (Plasmodium falciparum (isolate 3D7)) (UniProt Q08210); assay: PfDHODH enzyme inhibitors, primary screen, biochemical, C-terminal His tag, absorbance 600 nm (AID 1175); conditions: DCIP absorbance 600 nm, higher = more signal, called active from +8 up or from −8 down;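 note: recombinant parasite enzyme with a five histidine tag at its C terminus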
[5] = P. aeruginosa biofilm formation inhibitors, primary screen, strain PAO1, LB-PBS medium, absorbance 600 nm (AID 1176); conditions: P. aeruginosa PAO1 growth/biofilm, A600, 12 h; higher = more signal
[6] = S. cerevisiae RM11-1a growth modifiers, primary screen, strain RM11-1a, OD600, basal, 24 h (AID 1177); conditions: OD600, 24 h, higher = more signal, called active from +8 up or from −8 down;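 note: cultures grown under basal conditions with no added stressor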
[7] = E. coli acrAB mutant growth effects, primary screen, E. coli filamentation inducers, strain DRC39, OD650, 24 h (AID 1178); conditions: higher = more signal, called active from +8 up or from −8 down;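 note: growth measured as culture turbidity by optical density at 650 nm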
[8] = E. coli acrAB mutant growth effects, primary screen, E. coli filamentation inducers, strain DRC39, OD650, 48 h (AID 1179);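 note: screen aims at cell division blockers that make cells filament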; conditions: E. coli DRC39 delta-acrAB growth, higher = more signal, called active from +8 up or from −8 down
[9] = RPMI8226 myeloma cell viability, profiling panel, resazurin fluorescence, basal, 24 h, PK04 Diversity Set (AID 1180); conditions: higher = more signal;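 note: RPMI8826 multiple myeloma cell line at 5000 cells per well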
[10] = biological target: E3 ubiquitin-protein ligase XIAP (Homo sapiens) (UniProt P98170); assay: XIAP binders, primary screen, biophysical, small-molecule microarray, fluorescence 635 nm (AID 1181); conditions: small-molecule microarray binding, higher = more signal;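 note: score merges 667 nm emission and signal to noise over triplicate slides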
[11] = tested on: XIP peptide (Xip251-270) binding; assay: small-molecule binders of XIP peptide, primary screen, biochemical, small-molecule microarray, fluorescence 635/667 nm, 0.1 µg/mL protein (AID 1182); conditions: fluorescent protein binding, 635 nm, higher = more signal, called active from +8 up or from −8 down
XIP peptide (Xip251-270) = assay: small-molecule binders of XIP peptide, primary screen, biochemical, small-molecule microarray, fluorescence 635/667 nm, 0.5 µg/mL protein (AID 1183); conditions: small-molecule microarray binding, fluorescence 635 nm; higher = more signal
[12] = Plasmodium falciparum growth inhibition, primary screen, strain 3D7, DAPI fluorescence, 100 nL (AID 1184);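 note: parasites grown inside human red blood cells in medium with human serum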; conditions: P. falciparum 3D7 growth, 3 d, higher = more signal
[13] = biological target: Homeobox protein Hox-A13 (Mus musculus) (UniProt Q62424); assay: inhibitors of HoxA13-DNA binding, primary screen, biochemical, fluorescence polarization, labeled oligonucleotide (AID 1185); conditions: 15 min, higher = more signal, called active from +8 up or from −8 down
[14] = inhibitors of hydroxyurea-induced Chk1 phosphorylation, primary screen, imaging, HeLa, phospho-Chk1 antibody, percent positive cells (AID 1186); conditions: hydroxyurea-induced phospho-Chk1 immunofluorescence imaging, higher = more signal
[15] = inhibitors of hydroxyurea-induced Chk1 phosphorylation, primary screen, imaging, HeLa, phospho-Chk1 nuclear intensity (AID 1187); conditions: hydroxyurea-induced phospho-Chk1 immunofluorescence imaging, higher = more signal

Sequence of Homeobox protein Hox-A13 (Mus musculus) (Q62424 whole entry, looked up): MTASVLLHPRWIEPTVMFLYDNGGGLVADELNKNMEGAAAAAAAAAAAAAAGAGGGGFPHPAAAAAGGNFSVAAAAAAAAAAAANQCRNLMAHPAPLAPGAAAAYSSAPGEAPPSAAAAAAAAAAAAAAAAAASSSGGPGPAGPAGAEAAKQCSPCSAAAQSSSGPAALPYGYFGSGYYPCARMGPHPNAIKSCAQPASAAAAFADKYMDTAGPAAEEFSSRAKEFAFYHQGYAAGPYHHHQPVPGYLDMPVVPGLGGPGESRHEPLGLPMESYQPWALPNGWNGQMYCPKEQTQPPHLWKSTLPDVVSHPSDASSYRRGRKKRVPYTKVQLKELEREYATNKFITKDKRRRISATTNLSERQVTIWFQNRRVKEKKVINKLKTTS
Sequence of Dihydroorotate dehydrogenase (quinone), mitochondrial (Plasmodium falciparum (isolate 3D7)) (Q08210 whole entry, looked up): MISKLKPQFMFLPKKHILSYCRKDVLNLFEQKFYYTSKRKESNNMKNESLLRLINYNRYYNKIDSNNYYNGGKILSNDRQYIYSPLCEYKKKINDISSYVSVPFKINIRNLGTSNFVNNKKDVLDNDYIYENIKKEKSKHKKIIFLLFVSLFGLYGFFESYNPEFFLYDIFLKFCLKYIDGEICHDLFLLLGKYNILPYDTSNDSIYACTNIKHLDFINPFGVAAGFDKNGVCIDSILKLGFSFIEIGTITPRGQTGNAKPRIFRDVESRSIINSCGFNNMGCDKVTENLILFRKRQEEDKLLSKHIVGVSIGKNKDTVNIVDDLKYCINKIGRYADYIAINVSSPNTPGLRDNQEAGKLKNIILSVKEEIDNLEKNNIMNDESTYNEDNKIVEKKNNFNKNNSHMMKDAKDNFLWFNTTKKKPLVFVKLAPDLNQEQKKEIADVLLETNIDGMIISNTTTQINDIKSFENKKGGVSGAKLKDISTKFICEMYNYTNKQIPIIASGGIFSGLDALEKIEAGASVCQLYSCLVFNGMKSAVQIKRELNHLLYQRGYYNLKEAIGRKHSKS
Sequence of E3 ubiquitin-protein ligase XIAP (Homo sapiens) (P98170 whole entry, looked up): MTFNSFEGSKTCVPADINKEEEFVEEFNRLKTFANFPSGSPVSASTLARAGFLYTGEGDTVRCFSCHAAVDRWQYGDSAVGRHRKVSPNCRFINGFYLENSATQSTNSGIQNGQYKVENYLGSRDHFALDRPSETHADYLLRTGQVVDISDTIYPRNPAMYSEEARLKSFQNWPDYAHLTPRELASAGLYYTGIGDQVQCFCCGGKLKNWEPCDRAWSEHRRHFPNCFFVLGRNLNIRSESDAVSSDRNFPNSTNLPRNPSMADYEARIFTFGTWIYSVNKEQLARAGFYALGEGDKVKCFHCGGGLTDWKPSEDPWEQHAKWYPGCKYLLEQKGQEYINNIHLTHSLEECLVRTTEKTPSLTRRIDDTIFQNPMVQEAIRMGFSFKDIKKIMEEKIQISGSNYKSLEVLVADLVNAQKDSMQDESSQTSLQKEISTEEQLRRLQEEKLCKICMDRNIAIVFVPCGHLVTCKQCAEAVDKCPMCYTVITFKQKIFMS

Q: For `[N-]=[N+]=Nc1ccccc1C[C@]1(C(N)=O)COC(c2ccc(OCCCO)cc2)=N1`, which z-score [1] is on record?
A: 0.978

Q: What about the z-score [2] of the same compound?
A: -0.0745 (inactive)

Q: And the z-score [3]?
A: 0.157 (inactive)

Q: What about the composite z-score [4] of the same compound?
A: -0.265 (inactive)

Q: What about the z-score [5] of the same compound?
A: 0.398 (inactive)

Q: And the z-score [6]?
A: -0.762 (inactive)

Q: And the z-score [7]?
A: 0.578 (inactive)

Q: And the z-score [8]?
A: -0.364 (inactive)

Q: And the z-score [9]?
A: 0.177

Q: What about the composite z-score [10] of the same compound?
A: 0.396

Q: And the composite z-score [11]?
A: 0.29 (inactive)

Q: What about the composite z-score (XIP peptide (Xip251-270)) of the same compound?
A: 0.546

Q: What about the z-score [12] of the same compound?
A: -1.88

Q: What about the z-score [13] of the same compound?
A: -4.74 (inactive)

Q: What about the z-score [14] of the same compound?
A: -0.393 (inactive)

Q: What about the z-score [15] of the same compound?
A: -0.137 (inactive)

Q: Which results are given for `COCCCNC(=O)[C@]1(Cc2ccccc2N=[N+]=[N-])N=C(c2ccc(OCCCO)cc2)O[C@@H]1c1ccccc1`?
A: z-score [1]: 0.83; z-score [2]: -0.591 (inactive); z-score [3]: -1.25 (inactive); composite z-score [4]: -0.28 (inactive); z-score [5]: -0.444 (inactive); z-score [6]: -0.029 (inactive); z-score [7]: 2.99 (inactive); z-score [8]: 0.26 (inactive); z-score [9]: -0.953; composite z-score [10]: 0.267; composite z-score [11]: 1.22 (inactive); composite z-score (XIP peptide (Xip251-270)): 0.77; z-score [12]: -2.17; z-score [13]: -2.62 (inactive); z-score [14]: -0.129 (inactive); z-score [15]: 0.0037 (inactive)

Q: Which z-score [1] does the source give for `OCCCc1cc[n+](Cc2cc3c(cc2Br)OCO3)cc1` here?
A: -0.0125

Q: What about the z-score [2] of the same compound?
A: -0.486 (inactive)

Q: And the z-score [3]?
A: 0.463 (inactive)

Q: What about the composite z-score [4] of the same compound?
A: -0.22 (inactive)

Q: What about the z-score [5] of the same compound?
A: -0.653 (inactive)

Q: And the z-score [6]?
A: -0.126 (inactive)

Q: And the z-score [7]?
A: 0.311 (inactive)

Q: What about the z-score [8] of the same compound?
A: -0.0111 (inactive)

Q: What about the z-score [9] of the same compound?
A: 0.275

Q: What about the composite z-score [10] of the same compound?
A: -0.0931

Q: What about the composite z-score [11] of the same compound?
A: 0.0084 (inactive)

Q: And the composite z-score (XIP peptide (Xip251-270))?
A: 0.579

Q: And the z-score [12]?
A: -1.96

Q: What about the z-score [13] of the same compound?
A: -2.45 (inactive)

Q: What about the z-score [14] of the same compound?
A: -0.0355 (inactive)

Q: What about the z-score [15] of the same compound?
A: 0.0561 (inactive)

Q: Which z-score [1] does the source give for `CN1C(=O)C2C=CC(C(O)c3ccc([N+](=O)[O-])cc3)N(Nc3ccccc3)C2C1=O` (centres undefined) here?
A: -1.83

Q: And the z-score [2]?
A: -1.21 (inactive)

Q: And the z-score [3]?
A: -1.03 (inactive)

Q: What about the composite z-score [4] of the same compound?
A: 0.003 (inactive)

Q: And the z-score [5]?
A: 1.1 (inactive)

Q: And the z-score [6]?
A: 0.114 (inactive)

Q: And the z-score [7]?
A: -0.987 (inactive)

Q: What about the z-score [8] of the same compound?
A: -1.16 (inactive)

Q: What about the z-score [9] of the same compound?
A: -1.44

Q: What about the composite z-score [10] of the same compound?
A: -0.0476

Q: And the composite z-score [11]?
A: 0.924 (inactive)

Q: And the composite z-score (XIP peptide (Xip251-270))?
A: 0.818

Q: And the z-score [12]?
A: -0.219

Q: What about the z-score [13] of the same compound?
A: -4.24 (inactive)

Q: And the z-score [14]?
A: 0.533 (inactive)

Q: And the z-score [15]?
A: 0.397 (inactive)
